Measured values as given in PubChem BioAssay AID488835 (Broad Institute, 2010).
The campaign covered roughly 1,400 compounds. About 140 (10%) were called active.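 Rule for the calls: active = Half-maximal inhibitory dose from the fit at or below ten times the top valid tested dose; inconclusive = Invalid fit, or flat curve showing 30 to 70% inhibition; inactive = the rest.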 Only a sample is shown. Measured potencies and affinities stand elsewhere.

target: Lysine-specific demethylase 4C (Homo sapiens) (UniProt Q9H3R0); assay: inhibition of JMJD2C H3K9me3 demethylation – biochemical, DELFIA europium, cherry-picked samples, dose response (AID 488835); details: GST-JMJD2C(1-420); series mostly up to 6 µM;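 note: signal is the H3K9me2 demethylation product detected by a dimethyl-specific antibody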
Sequence (Q9H3R0 1-420 limits assumed): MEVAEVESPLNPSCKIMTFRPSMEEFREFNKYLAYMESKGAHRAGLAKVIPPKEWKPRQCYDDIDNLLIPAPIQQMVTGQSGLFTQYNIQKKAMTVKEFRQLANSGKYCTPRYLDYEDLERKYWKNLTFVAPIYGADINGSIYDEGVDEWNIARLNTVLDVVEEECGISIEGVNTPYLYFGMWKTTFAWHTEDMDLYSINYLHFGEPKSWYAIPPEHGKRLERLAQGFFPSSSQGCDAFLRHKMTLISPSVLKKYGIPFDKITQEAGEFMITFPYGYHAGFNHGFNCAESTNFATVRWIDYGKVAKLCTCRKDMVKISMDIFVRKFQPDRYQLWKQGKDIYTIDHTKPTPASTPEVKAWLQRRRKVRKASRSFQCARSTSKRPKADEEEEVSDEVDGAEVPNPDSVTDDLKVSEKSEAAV

outcome, inactive:
Cc1cccn2c(=O)c(C(=O)NC3CC(C)CC(C)(C)C3)c(O)nc12 (stereo unspecified)
Cc1cccc(NC(=O)C2CCN(S(=O)(=O)c3cccc4nsnc34)CC2)n1
CCOc1ccc(NCc2nnc(SCC(=O)Nc3cc(C)on3)n2-c2ccccc2OC)cc1
CC(=O)Nc1ccc(NC(=O)CSc2ncnn2-c2ccccc2)cc1
COCCNC(=S)N1CCN(C)CC1
C/C(=N\N1CCN(c2ccccc2)CC1)c1ccncc1
COc1ccc(OCC(=O)N/N=C/C(C)=C/c2ccco2)c(Br)c1
COc1ccc(OC)c(/C=N/NC(=O)CNC(=O)c2ccc(S(=O)(=O)N3CCOCC3)cc2)c1
CC(C)(C)n1nnnc1C(c1cccnc1)N1CCN(c2ccccc2)CC1 (stereo unspecified)
Cc1cccc(N2CCN(C(=O)c3ccc(CS(=O)(=O)c4ccccc4C)o3)CC2C)c1 (stereo unspecified)
Cc1ccc(C(O)(C(=O)NNc2ccccn2)c2ccc(C)cc2)cc1
Cc1ccc(C)c(N(C(=O)c2csnn2)C(C(=O)NC2CCCC2)c2cccnc2)c1 (stereo unspecified)
CN(c1cccc(Cl)c1)S(=O)(=O)c1cccc(C(=O)Nc2ccc3c(c2)CCC3)c1
O=C(O)COc1ccc(NC(=O)C(c2ccccc2)c2ccccc2)cc1
Cc1ccc(-n2nnc3c(SCC(=O)NCC4CCCO4)ncnc32)cc1 (stereo unspecified)
Cc1ccc(CNC(=O)Cc2ccc(-c3ccccc3)cc2)cc1
CC(=O)c1sc(NC(=O)c2ccc(C)cc2)nc1C
NCCN1CCN2C(=O)CN(C(=O)c3ccccc3)CC12 (stereo unspecified)
CC(CC(=O)Nc1cc([N+](=O)[O-])ccc1Cl)c1ccccc1 (stereo unspecified)
COc1ccc(N(CC(=O)Nc2ccc(S(=O)(=O)N3CCCC3)cc2)S(C)(=O)=O)cc1OC
COc1ccc(NC(=O)CCN2CCCCCC2)cc1
Cc1ccc(NC(=O)c2ccc(OC(=O)CCN3C(=O)c4ccccc4C3=O)cc2)cc1
Cc1ccc(NC(=O)CSc2nnc(-c3cccs3)n2Cc2ccco2)cc1
COc1ccc(N2CCN(C(=O)CSc3nnc(-c4cccnc4)n3-c3ccccc3)CC2)cc1
COc1cc(S(=O)(=O)N(Cc2cccs2)CC2CCCO2)ccc1-n1cnnn1 (stereo unspecified)
CCOC(=O)c1sc2nc(N3CCOCC3)c3c(c2c1N)CCN(Cc1ccccc1)C3
CCOC(=O)c1c(S(=O)(=O)N2CCN(c3ccc(F)cc3)CC2)c(C)n(C)c1C
CCOC(=O)c1c(C)[nH]c(C)c1S(=O)(=O)N(C)CC(=O)N(C)Cc1ccccc1
C[C@H]1CN([C@@H](C)CO)C(=O)c2cccc(NS(=O)(=O)c3ccc(F)cc3)c2O[C@H]1CN(C)S(=O)(=O)c1cn(C)cn1
Cc1ccc(C(=O)CN2C(=O)C(=O)N(Cc3ccccc3)C2=O)cc1
COc1cccc(/C=C/C(=O)OCC(=O)NCc2ccc(Cl)cc2)c1
O=C(Nc1c(Cl)cccc1Cl)c1cc(-c2ccco2)on1
Cc1ccc(C(=O)NCc2ccco2)cc1Br
Cc1ccc(S(=O)(=O)N(C)C[C@@H]2Oc3ccc(NC(=O)Cn4cnnn4)cc3C(=O)N([C@@H](C)CO)C[C@H]2C)cc1
CCn1c(CNC(=O)Cc2ccc(OC)cc2)nnc1SCC(=O)NC1CCCCC1
CCn1nnnc1SCC(=O)NCc1cccs1
CC(C)CC(=O)Nc1ccccc1N1CCOCC1
Cc1ccccc1-c1ccc(=O)n(CC(=O)Nc2ccc(N3CCOCC3)cc2)n1
CC1Oc2ccccc2N(Cc2ccccc2Cl)C1=O (stereo unspecified)
CCOC(=O)C1=C(CSc2nc(-c3ccncc3)ccc2C#N)OC(N)=C(C#N)C1c1cccnc1 (stereo unspecified)
CCn1c(SCC(=O)NCC(=O)Nc2ccc(F)cc2)nnc1-c1ccncc1
Cc1nc2sc(C(c3cccc(F)c3)N3CCOCC3)c(O)n2n1 (stereo unspecified)
Cc1cc(=S)c2cccc(C)c2[nH]1
CC(C)CC1c2[nH]c3ccccc3c2CCN1C(=O)c1cnccn1 (stereo unspecified)
Cc1noc(C)c1S(=O)(=O)N(C)C[C@H]1Oc2c(cccc2N(C)C)C(=O)N([C@H](C)CO)C[C@@H]1C
CCOC(=O)c1c(C)[nH]c(C(=O)CN2CCOCC2)c1C
FC(F)(F)c1cccc(NCc2cn3cccnc3n2)c1
Cc1ccc(OCc2nnnn2-c2ccccc2)cc1
O=C(Nc1cccnc1)c1ccccc1Oc1ccccc1
Cc1nnc(N(C)C(=O)c2ccccn2)s1
CCOc1cc(NC(=S)NCCOC)c(OCC)cc1NC(=O)c1cccs1
O=C(COc1c(CO)cc(Br)cc1CO)NC1CCCc2ccccc21 (stereo unspecified)
CCOC(=O)N1CCN(C(=S)NC(C)(C)C)CC1
Cc1cccc(CN2CCC(Oc3ccc(C(=O)N4CCCC4)cc3)CC2)n1
CCOC(=O)c1c(S(=O)(=O)N2CCCC(C(=O)Nc3ccc(C)cn3)C2)c(C)n(C)c1C (stereo unspecified)
CCOC(=O)c1c(S(=O)(=O)NCC(=O)Nc2cccc(C)c2C)c(C)n(C)c1C
CCCCCCC(=O)N1CCN(c2cc3c(cc2F)c(=O)c(C(=O)O)cn3CC)CC1
c1csc(Cn2nnnc2CN2CCN(c3nc4ccccc4s3)CC2)c1
O=C(NCc1nnc(SCC(=O)N2CCCC2)o1)c1c(F)cccc1Cl
CCC(=O)Nc1cc2c(C)cc(=O)oc2cc1C
COc1ccc(C(=O)Nc2ncc3c(n2)CC(c2ccco2)CC3=O)cc1 (stereo unspecified)
O=C(Nc1ccc(-c2csc(Nc3ccc(Cl)cc3)n2)cc1)c1ccccc1
C[C@H]1CN([C@@H](C)CO)C(=O)c2cc(NC(=O)C3CCCCC3)ccc2O[C@H]1CN(C)S(=O)(=O)c1ccccc1
COC(=O)[C@]1(C)N[C@H](CN(C)S(=O)(=O)c2ccc(C)cc2)[C@@H]2C(=O)N(Cc3ccccc3)C(=O)[C@@H]21
O=c1oc2ccccc2c(O)c1C=NCc1ccccn1
Cc1ccc(Nc2nc3nonc3nc2N(C)C)cc1
O=C(CC(=O)N/N=C/c1c(F)cccc1Cl)NCc1ccccc1
COc1ccc(NC(=O)N(C)C[C@@H]2Oc3c(NC(=O)Nc4c(C)noc4C)cccc3C(=O)N([C@@H](C)CO)C[C@@H]2C)cc1
Cc1ccc(S(=O)(=O)Nc2ccc3c(c2)C(=O)N([C@H](C)CO)C[C@H](C)[C@@H](CN(C)Cc2ccccc2)O3)cc1
COCCCNC(=O)c1ccc2c(c1)CCN2S(C)(=O)=O
Nc1c(C(=O)OCC2CCCO2)c2nc3ccccc3nc2n1C1CCCC1 (stereo unspecified)
Cn1c2ccccc2c2c(C(=O)N3CCN(c4ccccn4)CC3)cn(C3CCCC3)c(=O)c21
Cn1c(CNC(=O)c2ccccc2F)nnc1SCC(=O)Nc1nnc(C2CC2)s1
COC(=O)C1CN(S(=O)(=O)c2ccc(C)cc2)CCN1S(=O)(=O)c1ccc(C)cc1 (stereo unspecified)
CCOC(=O)c1ccc(N2C(=O)C(C)=C(C)C2=O)cc1
CCCCCC1CC(=O)N(Cc2ccccc2)C(=O)N1 (stereo unspecified)
CCN1c2ccccc2-c2nc3ccccc3n2C1c1ccccn1 (stereo unspecified)
Cn1c(=O)c2c(ncn2CCN(CCO)Cc2ccccc2)n(C)c1=O
CCCCC1CCC(C(=O)N(CC(C)C)c2c(N)n(Cc3ccccc3)c(=O)[nH]c2=O)CC1 (stereo unspecified)
CCCCN(C(=S)NC(=O)c1cc(OC)c(OC)c(OC)c1)c1c(N)n(Cc2ccccc2)c(=O)[nH]c1=O
CCCCn1c(N)c(N(CC)C(=O)c2ccco2)c(=O)[nH]c1=O
CCN(C(=O)C(C)Sc1ccc(S(=O)(=O)N2CCOCC2)cn1)c1ccccc1 (stereo unspecified)
Cc1cccc(NCc2ccc(O)c3ncccc23)c1
COCCn1nnnc1C(c1ccccc1)N1CCN(C(=O)c2ccco2)CC1 (stereo unspecified)
Cc1ccc([N+](=O)[O-])cc1N=C(c1cccc([N+](=O)[O-])c1)N1CCOCC1
COc1cccc(Oc2nccc(N(C)C)c2C#N)c1
CC(C)CCSc1cc(NCCO)c([N+](=O)[O-])c2nonc12
COc1cc2c(cc1CNC[C@H]1O[C@@H](n3cnc4c(N)ncnc43)[C@H](O)[C@@H]1O)OCO2
CC(OC(=O)c1cccnc1SCc1cc(=O)n2ccccc2n1)c1ccccn1 (stereo unspecified)
CN(C(=O)c1ccc(NC(=O)Cc2ccc(NC(=O)C3CCN(C(=O)C4CC4)CC3)cc2)cc1)C1CC1
O=C(Nc1c(F)cc(F)cc1Br)c1ccco1
CC(C)NC(=O)Nc1ccc2c(c1)C(=O)N([C@H](C)CO)C[C@H](C)[C@@H](CN(C)C(=O)Nc1ccccc1)O2
Nc1nc(C2CC(=O)OC23CCCCC3)cs1 (stereo unspecified)
CCOc1cc(/C=N/NC(=O)C(=O)N/N=C/c2ccc(O)c(OCC)c2)ccc1O
O=C(O)c1ccc2c(c1)nnn2C1CCCCC1
Cc1oc(C(C)(C)C)cc1C(=O)N1CCN(c2ncccc2C(F)(F)F)CC1
O=[N+]([O-])c1ccccc1S(=O)(=O)N1CCN(Cc2ccc3c(c2)OCO3)CC1
CC(=O)c1c(C(C)=O)c(C)n(-c2nc(-c3cccs3)c(C)s2)c1C
COc1cc(-c2nnco2)cc(OC)c1OC
Cc1c(NC(=O)C2Cc3ccccc3CN2C(=O)c2ccco2)c(=O)n(-c2ccccc2)n1C (stereo unspecified)
CCCCNC(=O)CC1N=C2c3ccccc3N=C(SCC(=O)Nc3cccc(C)c3)N2C1=O (stereo unspecified)
